Screening results (PubChem)
Sampled rows, rich in hits. Any-hit rate of the full collection: about 3.3%.
HCV inhibitor: qHTS Assay for Inhibitors of Hepatitis C Virus (HCV) | Huh7.5.1 HCVcc-Cre infection, luciferase reporter, 44 h | Potency, µM (highest dose often 41.8 µM), inactives show at the highest dose activity change, negative = inhibition, actives largely listed as inhibitors | 340,000 compounds, 3.4% hits | AID 651820, 2012; active = well fitted inhibition curve with a large enough effect; inconclusive = small, poorly fitted or top-dose-only effect, or another doubt; inactive = no such curve, though single readings can be large or run the other way
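Antiviral activity was scored by luciferase reporter output from cells infected with HCVcc-Cre (~0.5 moi) in presence of compound, 44 h infection period, cells seeded 1,000/well 4 h prior.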
Vaccinia Venus: qHTS for Stage-Specific Inhibitors of Vaccinia Orthopoxvirus: Venus Reporter Primary qHTS; Potency, µM (highest dose often 36.5 µM), inactives show top-dose activity change, negative = inhibition, most hits filed as inhibitors; Vaccinia virus Venus reporter expression, fluorescence; 330,000 compounds, 0.46% hits; calls by dose curve; tested in A549 cells; note: nearly all actives have a fitted effect of over 30% in size
VACV mCherry inh: qHTS for Stage-Specific Inhibitors of Vaccinia Orthopoxvirus: mCherry Reporter Primary qHTS; Vaccinia virus mCherry reporter infection, fluorescence; 310,000 compounds, 0.63% hits; Potency, µM (doses to about 36.5 µM), for the others: at the top dose activity change, negative = inhibition, hits mostly inhibitors; AID 720579, 2013; calls by dose curve; tested in A549 cells; note: nearly all actives have a fitted effect of over 35% in size
The depositor's hits bear a star; i = inactive; ? = inconclusive; / = no result shown; [ ] = dose if it differs, or a comment. % is set by controls: 0 for no effect and ±100 for the full control effect; potency is the fitted concentration of half-maximal effect.

SMILES	HCV inhibitor	Vaccinia Venus	VACV mCherry inh
C#CCOCCOCCOCCNc1nc(N2CCOCC2)nc(N2CCN(C(=O)CCCCCCCCCCNC(=O)[C@@H]([C@H](C)CC)n3cc(CCCCCN)nn3)CC2)n1	?	?	-28%
COc1cccc(Nc2nc(-c3sc(N)nc3C)cs2)c1	?	5%	i
CC(C)(C)NC(=O)C(c1ccncc1)N(C(=O)Cn1nnc(-c2ccc(F)cc2)n1)c1ccccc1F (stereo not drawn)	7%	-6%	-14%
Cc1cccc(N2CCN(C(=O)CCc3c(C)nc4ncnn4c3C)CC2)c1C	/	-5%	-3%
NS(=O)(=O)c1ccc(N=Nc2ccc(=O)[nH]c2O)cc1	13%	-3%	-4%
Cc1nn(C)c(C)c1CN(Cc1nc(CCC(C)C)no1)C(C)C	1µM*	-13%	-12%
O=Cc1c(-c2ccc(F)cc2)nc2ccccn12	14%	-7%	-8%
O=C(CN1C(=O)NC2(CCCC2)C1=O)Nc1nc(-c2ccc(F)cc2)cs1	13µM*	/	/
O=C(CN1CCC(C(=O)c2ccc(F)cc2)CC1)NCc1ccccc1F	11µM*	-18%	?
O=C(c1cc(S(=O)(=O)N2CCN(c3ccccc3)CC2)ccc1Cl)N1CCCC(C(F)(F)F)C1 (stereo not drawn)	7.9µM*	-29%	-8%
COc1ccc(NC(=O)N2C3CCCC2CC(NC(=O)c2ccccc2)C3)cc1 (stereo not drawn)	9%	-9%	-11%
Cc1ccccc1Nc1ccc([N+](=O)[O-])cn1	7%	-12%	i
CCOC(=O)c1c(-c2ccccc2)oc2ccc(OCc3ccccc3Br)cc12	/	-2%	-9%
Clc1ccc2nnnc(-c3ccccc3)c2c1	4.5µM*	13µM*	13µM*
COc1ccc2oc(C(=O)OCC(=O)N3C(C)CCCC3C)c(C)c2c1 (stereo not drawn)	-3%	1%	-14%
CCCOc1ccc(-c2c(C(=O)N/N=C/c3cccs3)nnn2-c2nonc2N)cc1	-22%	8%	-17%
Cc1ccccc1NC1=NCC(c2ccc([N+](=O)[O-])cc2)S1 (stereo not drawn)	-29%	13µM*	11µM*
CCCN(CCC)C(=O)c1oc2ccccc2c1NC(=O)Cc1cccc(OC)c1	11µM*	/	/
CCOc1cc(CNCCc2ccc(S(N)(=O)=O)cc2)ccc1OCc1ccc(Cl)cc1	?	11µM*	/
CC(C)(C)C(=O)/C(=C\c1ccc([N+](=O)[O-])cc1)n1cncn1	3.2µM*	/	/
CC(C)(CNC(=O)c1ccc(S(=O)(=O)Nc2cccc(C(F)(F)F)c2)cc1)N1CCOCC1	-7%	/	/
CCCCNC(=O)Cn1c(SCc2cccc(C)c2)nc2ccncc21	/	5%	40%
Cc1cc(=O)n2nc(N3CCCC(C(=O)NCc4cccc(Br)c4)C3)sc2n1 (stereo not drawn)	6%	-18%	i
Cc1ccc(S(=O)(=O)N2CCN(C(=O)c3ccc(S(=O)(=O)N4CCCC4)cc3)CC2)cc1	3%	/	/
O=C(Nc1ccc(-c2nc3cccnc3s2)cc1)c1ccc(Cl)nc1	?	-8%	-12%
SMILES	HCV inhibitor	Vaccinia Venus	VACV mCherry inh
CC1(C)C=Cc2cc3ccc(=O)oc3cc2O1	-7%	-25%	-22%
O=C(Nc1ccc(Br)cc1)c1ccc(F)c(S(=O)(=O)N2CCN(c3ccccn3)CC2)c1	7.1µM*	-30%	-11%
Cc1c(C=O)ccc(N(C)C)c1C	/	-9%	38%
COc1cccc(CN2C(=O)NC(C)(C3CCN(Cc4ccc(C)o4)CC3)C2=O)c1OC (stereo not drawn)	/	-20%	-24%
O=C(Nc1ccc(C(=O)OC[C@@H]2CCCN3CCCC[C@H]23)cc1)c1cccc(Br)c1	11µM*	?	-1%
COc1ccc(C(=O)N(Cc2cc3cccc(C)c3nc2N(C)C)CC2CCCO2)cc1 (stereo not drawn)	/	11%	-11%
Cc1c(C(=O)NC2=NCCS2)cccc1[N+](=O)[O-]	-6%	-5%	i
CCOc1ccc(NC(=O)CN(c2ccc(C)cc2)S(=O)(=O)c2cccs2)cc1	/	-6%	-1%
c1ccc2nccnc2c1	/	3.5µM*	11µM*
CC(=O)c1ccc(NC(=O)Cn2ncc3c4ccccc4n(Cc4ccccc4)c3c2=O)cc1	/	-12%	-14%
O=C(c1cccc(S(=O)(=O)N2CCN(c3ccccc3)CC2)c1)N1CCCC(C(F)(F)F)C1 (stereo not drawn)	?	-19%	-28%
COc1cc(-n2nnnc2SCC(=O)N2CCN(c3ccc(F)cc3)CC2)c(OC)cc1Cl	11µM*	-11%	-22%
Cc1ccc(NC(=S)c2nc3ccccc3[nH]2)c(C)c1	-15%	-28%	?
Cc1ccc(C(=O)Nc2nc(COc3ccccc3)cs2)s1	11µM*	-28%	-9%
CC1CCN(Cc2nnnn2CCCC(=O)N(C)C2CCOC2)CC1 (stereo not drawn)	9%	/	/
